aSyn rescue: rescues yeast growth from alpha-synuclein toxicity. Yeast expressing alpha-synuclein, growth rescue, BacTiter-Glo, 24 h. Potency, µM (top dose mostly 46.1 µM), usual class: activators. 370,000 compounds, 0.14% hits. AID 652106; note: nearly all actives have a fitted effect of over 65% in size
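Galactose-induced alpha-syn yeast (OD600=0.02, raffinose-pregrown) + pinned cpd, 24 hr, 30 deg C; growth by BacTiter-Glo luminescence. Growth restoration scores as activation.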
Abeta rescue: restores growth of yeast expressing A-beta42 peptide; Potency, µM (top dose mostly 46.1 µM), hits mostly activators; 410,000 compounds, 0.063% hits; yeast expressing A-beta42, growth rescue, OD600, 48 h; response scale: 0% DMSO, 100% iron-clioquinol control; note: nearly all actives have a fitted effect of over 55% in size
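Yeast growth medium received pinned compounds, then yeast cells expressing toxic A-beta were added; plates incubated at 30 C for 48 hr. Growth read as absorbance at 600 nm, normalized to DMSO and equimolar FeCl3 plus clioquinol controls.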
FUS yeast rescue: rescues growth of FUS-expressing yeast; S. cerevisiae FUS-expressing, growth rescue, OD600, 24 h; Potency, µM (titrated, usually from 76.6 µM), usual class: activators; 390,000 compounds, 0.24% hits; AID 1347120; note: nearly all actives have a fitted effect of over 55% in size
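Absorbance at 600 nm, taken 24hr after compound addition, measured rescue of FUS-yeast growth at 30C. Induction used 2% galactose with seeding at OD 0.005. Controls: CP55940 from 92uM final, DMSO only.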
TDP43 rescue: inhibitors of TDP-43 toxicity in yeast. TDP-43 expressing yeast growth rescue, BacTiter-Glo, 24 h. Potency, µM (titrated, usually from 46.1 µM), actives largely listed as activators. 410,000 compounds, 1.8% hits; note: nearly all actives have a fitted effect of over 50% in size
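Galactose-induced TDP-43 yeast, OD600=0.02, compound pinned; 24 hr, 30 deg C; BacTiter-Glo luminescence for growth. Inhibitors of TDP-43 toxicity read as activators.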
Of the large screens only hits and unclear results are named; the others gave an inactive call. In the library only some 2.1% were active in any assay of this set; here they are far more common. Calls come from the whole dose curve; as a rule, active = well fitted curve in the direction sought with a large enough effect; inconclusive = small, poorly fitted or top-dose-only effect, or another doubt; inactive = no such curve, though single readings can be large; an effect the other way counts as inactive or inconclusive.

O=C(/C=C/c1c(Cl)cccc1Cl)N1CCN(c2ncccn2)CC1	aSyn rescue inconclusive, TDP43 rescue 11µM
N/C(=N\OC(=O)c1ccc2ccccc2c1)c1ccncc1	TDP43 rescue 12.6µM
COc1ccc(C2CC(c3ccc(C(F)(F)F)cc3)=NN2c2ccc(S(N)(=O)=O)cc2)cc1 (stereo unspecified)	aSyn rescue inconclusive, FUS yeast rescue inconclusive, TDP43 rescue 13µM
Cc1cccn2c(=O)c(C=O)c(Cl)nc12	TDP43 rescue 10µM
O=C(/C=C/c1ccc(Cl)cc1Cl)c1nc2ccccc2[nH]1	TDP43 rescue 11.2µM
Cc1ccc(NC(=O)CN2CCC(NC(=O)C3CCCCC3)CC2)c(Br)c1	none
CCc1c(C)c2c(C)nn(-c3ccccc3)c2oc1=O	TDP43 rescue 25µM
CCOC(=O)c1cnc2c(OC)cccc2c1N1CCN(c2ccccc2F)CC1	TDP43 rescue 11.2µM (no result: aSyn rescue)
CCCCCc1ccc(-c2n[nH]c(=O)c3ccccc23)cc1	none (no result: aSyn rescue, Abeta rescue, TDP43 rescue)
O=C(O)CC1CC(O)CCC1=O (stereo unspecified)	none
Cc1cc(N2CCN(C(=O)c3ccoc3)CC2)n2nc(-c3ccccc3)cc2n1	none
Cc1cccc2sc(NC(=O)CCn3cccc3)nc12	Abeta rescue inconclusive, TDP43 rescue inconclusive
CCOC(=O)c1cnc2ccc(OC)cc2c1Nc1ccc(OCc2ccccc2Cl)cc1	TDP43 rescue 20µM (no result: aSyn rescue)
COC(=O)c1cn(-c2ccc(-c3noc4c3C(=O)N(CC(=O)N3CCOCC3)CC4)cc2)nn1	none (no result: aSyn rescue, Abeta rescue, TDP43 rescue)
CC(=O)Nc1cccc(-c2nc3ccccc3s2)c1	TDP43 rescue 8.9µM
CC(C)CN1C(=O)C[C@]2(C(=O)N(C)c3ccc(NS(=O)(=O)C4CCCCC4)cc32)C1c1ccccc1 (stereo partly specified)	none (no result: aSyn rescue, Abeta rescue, TDP43 rescue)
O=C1OCCC1Sc1nc2ccccc2c(=O)n1Cc1ccccc1 (stereo unspecified)	none
Cn1c(-c2nonc2N)nc2ccccc21	TDP43 rescue inconclusive
CN1/C(=C\C(=O)c2ccco2)C(C)(C)c2ccccc21	none
O=C(CSc1nc2ccccc2[nH]1)NN=Cc1c(F)cccc1Cl	none (no result: aSyn rescue, Abeta rescue, TDP43 rescue)
COC(=O)[C@]12C[C@H](CC(=O)NCCc3ccccc3OC)C(=O)N(CCC3=CCCCC3)C1=C[C@H](C1CCCC1)O[C@@H]2C	none (no result: aSyn rescue, Abeta rescue, TDP43 rescue)
COc1ccc2c(c1)CCC/C2=N/OC(=O)c1ccccc1OC	TDP43 rescue 15.8µM
CCn1c(SCC(=O)Nc2ccc(C(N)=O)cc2)nc2sc(C)c(C)c2c1=O	none (no result: aSyn rescue, Abeta rescue, TDP43 rescue)
CCOC(=O)c1cnc2ccc(OCC)cc2c1Nc1ccc(OCc2ccccc2Cl)cc1	none (no result: aSyn rescue)
COc1ccc(CCNc2ccc(C(=O)O)cc2[N+](=O)[O-])cc1OC	none
O=C(O)CCc1ccc(-c2cccs2)o1	aSyn rescue 14µM, TDP43 rescue inconclusive
CCn1c(Cc2cccs2)nnc1SCC(=O)Nc1ccc2c(c1)OCCO2	none (no result: aSyn rescue, Abeta rescue, TDP43 rescue)
Cc1ccc(S(=O)(=O)N2CCN(c3nc(-c4cncnc4)nc4ccccc34)CC2)cc1	none (no result: Abeta rescue, FUS yeast rescue, TDP43 rescue)
CC(C)C[C@H]1COc2cc(Br)ccc2S(=O)(=O)N1Cc1cn(Cc2ccco2)nn1	none (no result: aSyn rescue, Abeta rescue, TDP43 rescue)
COc1cccc(C(Nc2ccccc2)c2ccc3ccc(C)nc3c2O)c1 (stereo unspecified)	aSyn rescue 17.8µM, Abeta rescue inconclusive, TDP43 rescue 22.4µM
CCOC(=O)c1cnc2ccc(C)cc2c1Nc1ccc(OCc2ccccc2Cl)cc1	TDP43 rescue 22µM (no result: aSyn rescue)
Cc1cc(S(=O)(=O)Nc2cccnc2)c(C)s1	none
CC1=C(C(=O)N(C(C)C)C(C)C)CC(CC(=O)NCc2cccc3ccccc23)C(=O)N1Cc1ccccc1 (stereo unspecified)	none
Cc1csc(NC(=O)c2cc(-c3ccccc3)nc3ccccc23)n1	TDP43 rescue 18µM (no result: FUS yeast rescue)
CC(C)(O)c1[nH]c2cc(C(F)(F)F)ccc2c1C(C)(C)O	Abeta rescue inconclusive, TDP43 rescue 35.5µM
CC(=O)c1ccc(Nc2nc3c(S(=O)(=O)c4ccccc4)nnn3c3ccc(Cl)cc23)cc1	none (no result: aSyn rescue)
Cc1ccc2c(C(=O)CNc3nc(C)c(C)s3)c(C)[nH]c2c1	none (no result: Abeta rescue, FUS yeast rescue, TDP43 rescue)
CCN(CCO)c1nc(SC)nc2c1sc1nc(-c3ccco3)c3c(c12)CCC3	TDP43 rescue 10µM (no result: FUS yeast rescue)
O=C(Nc1ccc(F)c(Cl)c1)c1cc(C2CCCN(C(=O)c3cccs3)C2)on1 (stereo unspecified)	TDP43 rescue 22µM
Cn1c(/C=C/c2ccccc2)nc2ccccc2c1=O	TDP43 rescue inconclusive
Cc1ccc(-c2nc3sccn3c2Nc2ccccc2C)cc1	FUS yeast rescue inconclusive, TDP43 rescue 35µM (no result: aSyn rescue)
Cc1cccc2c1-c1sc(C(=O)N(C)c3cccc(C(F)(F)F)c3)cc1CO2	none (no result: aSyn rescue)
CC(C)(C)c1ccc(C(=O)N2CCNCC2)cc1	none
COCCN=C1NN=C(c2cc(C)n(CC3CCCO3)c2C)CS1 (stereo unspecified)	FUS yeast rescue 35µM
Cc1nc(Br)c(Br)n1Cc1ccccc1	TDP43 rescue 11µM
CC1CCC2(CCC(=O)N2CCCOC(=O)c2ccccc2)CC1 (stereo unspecified)	none (no result: aSyn rescue, Abeta rescue, TDP43 rescue)
COc1ccc(S(=O)(=O)n2nc(-c3ccco3)nc2NCc2ccc(N(C)C)cc2)cc1	FUS yeast rescue 32µM (no result: aSyn rescue)
Cc1c(CC(=O)N2CCC(O)CC2)c(=O)oc2cc3c(cc12)CCC1(CCCCC1)O3	FUS yeast rescue 32µM
Cn1ccc2c(-c3ccc(F)nc3)cc3c(c21)C1CCC3O1 (stereo unspecified)	TDP43 rescue inconclusive
Cc1ccc(N2CCN(C(=O)C3CCCN(c4ncnc5c4nc4n5CCCCC4)C3)CC2)c(C)c1 (stereo unspecified)	none (no result: Abeta rescue)
CCCCC[C@H](O)/C=C/C1C(=O)C=C[C@H]1C/C=C\CCCC(=O)OC (stereo partly specified)	TDP43 rescue 28µM
CCc1ccc(C2=NN(c3ccc(S(N)(=O)=O)cc3)C(c3ccc(F)cc3)C2)cc1 (stereo unspecified)	Abeta rescue inconclusive, TDP43 rescue 14µM (no result: FUS yeast rescue)
Clc1ccc(-c2noc3ncnc(NCCc4ccccc4)c23)cc1	TDP43 rescue 18µM
O=C(CSc1nccn1-c1ccc(Cl)cc1)Nc1ccc(Cl)c(Cl)c1	none (no result: aSyn rescue)
O=C(C1CCCN(c2ncnc3c2nc2n3CCCCC2)C1)N1CCN(c2ccccc2)CC1 (stereo unspecified)	TDP43 rescue inconclusive
S=C1SCN(Cc2ccco2)CN1Cc1ccco1	TDP43 rescue inconclusive
O=C(OCCOCCOC(=O)Oc1ccccc1)Oc1ccccc1	TDP43 rescue 14µM (no result: FUS yeast rescue)
COc1ccc(S(=O)(=O)Nc2ccc3ccccc3c2)cc1C	aSyn rescue 22µM, TDP43 rescue inconclusive
O=C1[C@@H]2CSC(c3ccc(C(F)(F)F)cc3)N2C(=O)N1c1ccccc1 (stereo partly specified)	TDP43 rescue 13µM (no result: aSyn rescue)
O=C(OCc1ccc([N+](=O)[O-])cc1)C1CCN(S(=O)(=O)c2ccccc2)CC1	TDP43 rescue 10µM
Cc1cc(Oc2ccccc2)nc(C#N)n1	none (no result: Abeta rescue, FUS yeast rescue, TDP43 rescue)
O=C(NC(=S)Nc1ccccc1N1CCCCC1)c1ccco1	TDP43 rescue 35.5µM
